Data from article PMC4336329 (PLoS ONE, 2015).
Among all 310,000 compounds or so, about 14,000 (4.5%) showed an effect of 50% or more. The effect is printed as a negative number. What follows is part of a selection rich in strong results, with near analogues and random picks from the rest.

The molecules below were run against human ether-à-go-go-related gene (hERG) potassium channel (human, UniProt Q12809) (assay: primary screen, population patch clamp on CHO cells stably expressing hERG; higher = less effect of the substance).
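Further: peak tail current of the secondary pulse compared with the same well before compound.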

Chain of human ether-à-go-go-related gene (hERG) potassium channel (Q12809 whole entry, looked up): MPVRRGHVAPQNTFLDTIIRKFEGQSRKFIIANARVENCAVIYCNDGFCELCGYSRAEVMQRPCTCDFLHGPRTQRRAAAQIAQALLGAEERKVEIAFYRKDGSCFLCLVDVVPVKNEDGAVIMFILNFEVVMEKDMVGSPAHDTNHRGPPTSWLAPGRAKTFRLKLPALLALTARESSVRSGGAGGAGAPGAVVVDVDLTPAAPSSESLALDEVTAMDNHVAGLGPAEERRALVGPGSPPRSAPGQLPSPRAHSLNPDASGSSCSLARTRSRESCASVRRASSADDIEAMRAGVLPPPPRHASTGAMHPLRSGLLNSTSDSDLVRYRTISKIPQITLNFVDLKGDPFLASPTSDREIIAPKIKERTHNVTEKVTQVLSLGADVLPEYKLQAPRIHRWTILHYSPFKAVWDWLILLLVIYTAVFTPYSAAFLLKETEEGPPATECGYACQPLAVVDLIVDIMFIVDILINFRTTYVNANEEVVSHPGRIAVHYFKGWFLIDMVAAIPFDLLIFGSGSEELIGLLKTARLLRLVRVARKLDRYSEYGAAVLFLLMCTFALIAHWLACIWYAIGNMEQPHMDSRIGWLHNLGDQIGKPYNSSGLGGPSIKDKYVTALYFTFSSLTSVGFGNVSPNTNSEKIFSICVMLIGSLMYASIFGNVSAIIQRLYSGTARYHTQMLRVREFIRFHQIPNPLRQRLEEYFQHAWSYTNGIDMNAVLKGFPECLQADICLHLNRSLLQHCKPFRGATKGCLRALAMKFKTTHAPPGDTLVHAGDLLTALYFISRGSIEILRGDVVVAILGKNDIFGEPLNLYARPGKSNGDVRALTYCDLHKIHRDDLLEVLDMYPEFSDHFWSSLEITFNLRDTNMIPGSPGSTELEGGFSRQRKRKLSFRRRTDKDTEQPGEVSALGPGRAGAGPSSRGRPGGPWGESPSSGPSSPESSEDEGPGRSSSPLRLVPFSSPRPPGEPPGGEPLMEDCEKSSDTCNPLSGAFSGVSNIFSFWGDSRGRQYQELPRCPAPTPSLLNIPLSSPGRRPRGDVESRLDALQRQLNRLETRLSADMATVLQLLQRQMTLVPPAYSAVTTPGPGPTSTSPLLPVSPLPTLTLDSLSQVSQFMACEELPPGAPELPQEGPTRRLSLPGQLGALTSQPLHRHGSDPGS

Structure (SMILES) | hERG current change (%, negative = inhibition) at 10uM [%]
CC1CCN(C(=O)CCc2ccc(S(=O)(=O)NC(C)(C)C)cc2)CC1 | -5.31
O=C(CSc1ccc2nnc(-c3ccccc3)n2n1)N1CCCc2ccccc21 | -62.7
CCN1CCN(c2ncnc3scc(-c4ccc(C)cc4)c23)CC1 | -22.5
COc1ccc([N+](=O)[O-])cc1NCc1ccccc1.O=C(O)C(=O)O | 2.96
COc1ccc(F)c(CN2CCCC(CO)(Cc3cccc(Cl)c3)C2)c1 (centres unmarked) | -30.6
O=C(Nc1ccccc1)N1CCC(O)(c2cccc(C(F)(F)F)c2)CC1 | -6.72
CC/C(=N\NC(=O)c1ccc(-c2ccccc2)cc1)C12CC3CC(CC(C3)C1)C2 | 0.121
CCc1cc(=O)oc2cc3occ(-c4ccc(OC)c(F)c4)c3cc12 | 2
CC(C)CNC(=O)NC(=O)COC(=O)c1cc(F)cc(F)c1 | -4.56
CCN(CC(=O)Nc1ccc2c(c1)OCCO2)C(=O)/C=C/c1ccc(F)cc1 | -7.2
CN(C)c1ccc(C2(O)C(=O)c3ccccc3C2=O)cc1 | 23.4
O=C(Nc1ccc(C(=O)N2CCN(c3ccccc3F)CC2)cc1)C1=CSCCO1 | -50.3
COc1cc(OC)c(C(=O)NC2CCCCCC2)cc1OC | -3.27
Cc1ccc(O)c(N=NC2=C(O)CC(C)(C)CC2=O)c1 | 3.16
CSc1ccccc1OCc1cc(C(=O)NCCn2nc(C)cc2C)no1 | -0.00922
CCCCN(CCCNC(=O)CN1C(=O)COc2ccc(S(=O)(=O)N3CCC(C)CC3)cc21)Cc1ccccc1 | -76.6
COc1ccc(OCC(=O)N2CCN(C(=O)c3cccs3)CC2)cc1 | -43.3
CN(CC(=O)Nc1ccc(Cl)c(C(F)(F)F)c1)C(=O)CNC(=O)C1CCCCC1 | -31.5
CCN1C(=O)[C@H]2[C@@H](c3ccc(C)cc3)N3C(=O)N(c4ccc(C(F)(F)F)cc4)C(=O)[C@@]3(CC(C)C)[C@H]2C1=O | 14.6
O=C(C1=C[C@@H](c2ccc(Br)cc2)C[C@@H](OCCCCO)O1)N1CCN(Cc2ccccc2)CC1 | -91.7
COc1cc(NC(=O)COc2ccc(Br)cc2)ccc1NC(=O)C(C)C | 4.1
COc1ccc(C)c2sc(NNC(=O)COc3ccccc3)nc12 | 6.35
CCN(CC)CCN(Cc1cc2ccc(C)cc2[nH]c1=O)C(=O)Nc1ccc(Cl)cc1 | -77.6
O=C(CN1C(=O)CSCC1=O)Nc1ccc2c(c1)OCO2 | 16.2

Structure (SMILES) | hERG current change (%, negative = inhibition) at 10uM [%]
O=C1COc2ccc(S(=O)(=O)CCC(=O)N3CCN(c4cccc(C(F)(F)F)c4)CC3)cc2N1 | -46.3
O=C(Nc1ccc([N+](=O)[O-])cn1)c1cc(-c2cccc(Br)c2)nc2ccccc12 | 17.6
CCOC(=O)C(C)Oc1cccc2c(=O)n(CC(=O)NCc3ccc(F)cc3)ccc12 (centres unmarked) | -4.43
Clc1ccccc1CSc1nnc(-c2ccncc2)o1 | -14
Cc1ccc(CSCCNC(=O)c2cccc([N+](=O)[O-])c2)cc1 | -64.1
CCC(Oc1ccccc1)C(=O)NCCOC (centres unmarked) | -8.48
c1ccc2c(c1)CC1(CCCC1)n1nnnc1-2 | -19.4
CCC1(C)N=C(c2ccc3c(c2)OCO3)CC(c2ccccc2O)N1 (centres unmarked) | 2.42
O=C(c1ccccc1)N1CCN(C(=S)NCCc2ccccc2)CC1 | -65.7
COc1ccc(NC(=O)CN2CCN(C(=O)c3ccco3)CC2)c(OC)c1 | -37.4
O=C(NC1CCCCC1)N1CCC(c2nc3ccc(Cl)cc3[nH]2)CC1 | -34.3
Cc1cc(C)c(NC(=O)CS)c(Cl)c1 | 6.4
COc1ccc(C(=O)N2CCN(c3ccc(F)cc3)CC2)cc1S(=O)(=O)NC1CC1 | -59.2
O=C(CSc1ccccc1)N[C@@H](Cc1ccccc1)C(=O)O | 13.7
COCCCNC(=O)CN1CCN(Cc2ccc(Cl)cc2)C1=O | 1.74
COC(=O)C1=CO[C@@H](C)[C@H]2CN3CC[C@]4(C(=O)Nc5ccccc54)[C@@H]3C[C@H]12 | 15.5
CCCCNc1nc(N)nc(-c2cc(Cl)ccc2O)n1 | 20.9
O=C(N/N=C\c1ccc(O)c([N+](=O)[O-])c1)C1COc2ccccc2O1 (centres unmarked) | -4.56
COc1cccc(CC2(CO)CCCN(C/C=C/c3ccccc3OC)C2)c1 (centres unmarked) | -73.2
CCN(CCn1cccn1)C(=O)C1CCC(=O)N(CCN2CCOCC2)C1 (centres unmarked) | 6.14
N#Cc1ccccc1S(=O)(=O)N1CCN(CC(=O)NCC2(N3CCOCC3)CCCCC2)CC1 | -27.3
CCOC(=O)c1ccc2[nH]c3c(c2c1)CCCC3 | -19.2
CC(=O)c1ccc(Oc2ncnc(N)c2[N+](=O)[O-])cc1 | 12.4
O=C(CN1CCOCC1)c1ccc2cc[nH]c2c1 | 8.82

Structure (SMILES) | hERG current change (%, negative = inhibition) at 10uM [%]
Cc1ccc(Cc2c(C)nc3nc(SCC(=O)NCCCN4CCCC4)nn3c2C)cc1 | -28.4
CCOC(=O)c1ccc(Oc2coc3cc(O)ccc3c2=O)cc1 | 17.6
Cl.N=c1sccn1CC(=O)NC(c1ccccc1)c1ccccc1 | -63.3
COc1ccc(C(=O)Nc2ccc3c(c2)nc(CN2CCCC2)n3C)cc1 | -44.4
CCC(=O)Nc1cccc(C(=O)/C=C/c2ccc(F)cc2)c1 | -69.1
CCCCn1c(SCC(=O)NNC(=O)c2ccco2)nnc1-c1ccco1 | 4
Cc1ccc(C)c(S(=O)(=O)N2CCN(C(=O)CCNS(=O)(=O)c3ccccc3)CC2)c1 | -33.6
O=C(Nn1c(COc2ccccc2)nc2ccccc2c1=O)C(Cl)(Cl)Cl | 9.26
Clc1c(CSc2nc3ccccc3o2)nc2ccccn12 | -20.4
N#Cc1ccsc1NC(=O)C1CCN(S(=O)(=O)c2cccs2)CC1 | -20.2
COc1ccc(/C=C2/C(=O)NC(=S)N(C3CC3)C2=O)cc1CN1C(=O)c2ccccc2C1=O | -8.62
O=C(Nc1ccc2cn[nH]c2c1)c1ccc(S(=O)(=O)N2CCOCC2)cc1 | -19.7
N#CC(C#N)=C1C=CC=CN1/C(=C\c1ccco1)C(=O)c1ccc(Cl)cc1 | -36
CCOC(=O)Nc1ccc2c(c1)N(C(=O)N1CCN(C)CC1)c1ccccc1S2.Cl | -46
O=C(NCc1ccc2c(c1)OCO2)c1ccccc1 | -4.18
CC1CCc2nn(CC(=O)Nc3ccc(F)cc3F)cc2C1 (centres unmarked) | -2.61
Cc1nn(C)c(C(=O)N2CCc3ccccc32)c1Cl | 2.37
CCOC(=O)c1ccc(S(=O)(=O)NNC(=O)COc2cccc(C)c2)cc1 | 34.6
O=c1c(-c2ccc(Cl)cc2)coc2c(CN3CCCCC3)c(O)ccc12 | -32.7
CCN(CC(=O)NCc1cccs1)C(=O)/C=C/c1ccc(C)cc1 | -29.4
CC1CCN(c2c(NCc3ccc(C(=O)N4c5ccccc5CC4C)cc3)c(=O)c2=O)CC1 (centres unmarked) | -13
CCN1CCN(c2ncnc3scc(-c4ccc(OC)cc4)c23)CC1 | -54.6
Cc1cc(Nc2cccc(O)c2)c2ccccc2n1.Cl | -64.2
CC1(C)N=C(c2ccccc2)[C@@H]2C(c3ccc([N+](=O)[O-])cc3)N21 (some centres unmarked) | -31.6

Structure (SMILES) | hERG current change (%, negative = inhibition) at 10uM [%]
Cc1ccc(C(=O)N2CCOCC2)cc1Cl | 2.91
CN(C)c1cc(-c2ccc(Cl)cc2Cl)oc(=O)c1Cl | 0.166
COc1ccc2nc(NS(=O)(=O)c3ccc(NC(C)=O)cc3)sc2c1 | 14
COc1ccc(NC(=O)NCCN2CCN(c3cc(OC)ccc3OC)CC2)cc1 | -2.75
COc1ccc(NC2CCCN(C(=O)c3oc(C)cc3C)C2)cc1OC (centres unmarked) | 16.2
O=C(c1cccc(Br)c1)N1CCN(C(=O)c2cccc(Br)c2)CC1 | -28.5
O=C(CNC(=O)c1ccccc1)OCC(=O)N1N=C(c2ccc(Cl)cc2)CC1c1ccco1 (centres unmarked) | -72.5
CCCSC1=C(C#N)C(c2ccc(O)c(OC)c2)CC(=O)N1 (centres unmarked) | -45.1
CCOC(=O)C1(Cc2ccc(OC)cc2)CCN(C(=O)c2cc(C)nn2C)CC1 | -40.5
O=C(CSc1nnc(-c2ccccc2)n1Cc1ccco1)NCc1ccc2c(c1)OCO2 | -14.5
CCOC(=O)c1cnc2ccc(OC)cc2c1NCCc1ccc(OC)c(OC)c1 | -76.6
O=C(OCc1cc(Cl)ccc1OC(F)F)c1cncc(Br)c1 | 5.33
Cc1ccn2c(-c3csc(NCc4ccco4)n3)c(C)nc2c1 | -64.9
Cn1c(CN2CCN(c3ccccc3NS(C)(=O)=O)CC2)nc2ccccc21 | -61.5
COc1ccc2cc([C@@H](C)C(=O)[O-])ccc2c1.[Na+] | -2.41
CN(C)C(CNC(=O)c1ccc2ccccc2n1)c1ccccc1 (centres unmarked) | 11.1
Cc1cc(N2CCN(C)CC2)nc2ccc(NC(=S)N3CCOCC3)cc12 | -15.4
COc1ccc(NC(=O)c2cc(Cl)ccc2NC(=O)c2ccco2)c(OC)c1 | -85.2
OCCC1CN(Cc2nc3ccccc3s2)CCN1C1CCCCC1 (centres unmarked) | -60
CC(C)CCNc1cc(=O)n(C)c(=O)n1C | 4.5
CCN1CCN(c2cc(C)c3cc(NC(=O)c4cccc(OC)c4)ccc3n2)CC1 | -50.9
COc1ccc(OCC(=O)N2c3ccc(C)cc3C3CN(C)CCC32)cc1 (centres unmarked) | -5.12
CCCCNC(=S)NNC(=O)c1cc(-c2cccnc2)nc2ccccc12 | -7.41
